Screening data deposited in PubChem by several laboratories.
tim23-1 inh = growth inhibitors of tim23-1 mutant yeast | S. cerevisiae tim23-1 growth, BacTiter-Glo luminescence, 24 h | AID 463212 | inhibition, % at 20 µM | 330,000 tested, 1.3% active;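 active = growth inhibition of the mutant yeast at or above 50%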;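 also: temperature-sensitive mutant grown at 25 °C; plate controls were DMSO-treated mutant yeast for no effect and medium wells lacking yeast for full effect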
NALP3 yeast inh = blocks the NALP3 inflammasome reconstituted in yeast. 330,000 tested, 0.39% active. Yeast reconstituted NLRP3/ASC/caspase-1, beta-gal luminescence, 24 h. inhibition, % at 10 µM;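 active = inhibition of 50% or more; inactive = inhibition below 50%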;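 also: plate controls were induced DMSO wells for no effect and uninduced yeast grown without galactose for full effect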
SKKanGAS inh = blocks kanamycin growth of S. pyogenes SKKanGAS strain | BacTiter-Glo, 6 h | inhibition, % at 7.5 µM | 300,000 tested, 1.3% active | AID 1662;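 active = mean replicate score, as percent of positive control median, at least 50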;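 also: strain carries kanamycin resistance gene driven by streptokinase promoter and grows in 40 µg/ml kanamycin; loss of luminescence reflects streptokinase promoter inhibition or plain growth inhibition; 0% = median of DMSO wells and 100% = positive control at its reference dose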
tim10-1 inh = inhibits growth of tim10-1 mutant yeast | S. cerevisiae tim10-1 ts strain growth, BacTiter-Glo, 24 h | inhibition, % at 20 µM | 330,000 tested, 2.2% active;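 active = inhibition of at least 40%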;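 also: mutant grown at 25 °C; 0% = DMSO wells with yeast and 100% = wells holding no yeast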
TIM10 inh = inhibits growth of TIM10 yeast strain; S. cerevisiae TIM10 strain growth, BacTiter-Glo luminescence, 24 h; inhibition, % at 10 µM; 330,000 tested, 1.4% active; AID 463195;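 active = inhibition of 40% or more at the single tested concentration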;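 also: wild-type TIM10 isogenic control strain grown at permissive 25 °C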
PfHsp90 yeast 2 = growth inhibition of yeast expressing Plasmodium Hsp90 | AID 504621 | 310,000 tested, 0.32% active | S. cerevisiae expressing PfHsp90, BacTiter-Glo ATP, 48 h; yeast lacking PDR1 and PDR3 efflux regulators | inhibition, % at 9.4 µM;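 active = every replicate shows inhibition above about 80%, whatever the replicate mean, limit read from the data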;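 also: 0% = DMSO neutral controls and 100% = 20 µM radicicol positive controls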
An asterisk follows results filed as active. Shown are actives, neighbours in structure and some others; about 4.6% of the full set was active somewhere.

Results for Cn1c(CNc2ccc(Cl)cc2)nnc1SCc1ccccc1 ?
tim23-1 inh: -291; NALP3 yeast inh: 8; SKKanGAS inh: -2; tim10-1 inh: -101; TIM10 inh: -43; PfHsp90 yeast 2: 121*

Results for O=c1cc(-c2ccccc2)[nH]n1-c1nc2ccccc2s1 ?
tim23-1 inh: -20; NALP3 yeast inh: 31; SKKanGAS inh: 82*; tim10-1 inh: -2; TIM10 inh: -20; PfHsp90 yeast 2: -42

Results for Cc1nn(-c2nc3ccccc3[nH]2)c(N)c1-c1ccc(Cl)cc1 ?
tim23-1 inh: 9; NALP3 yeast inh: 15; SKKanGAS inh: 68*; tim10-1 inh: 35; TIM10 inh: 17; PfHsp90 yeast 2: 37

What do the screens show for `CCOC(=O)c1nc2c(=O)n(C)c(=O)n(C)c2n(C)c1=O`?
tim23-1 inh: -11; NALP3 yeast inh: 25; SKKanGAS inh: 1; tim10-1 inh: -8; TIM10 inh: 8; PfHsp90 yeast 2: 13

Results for Cc1ccccc1NS(=O)(=O)c1ccc2c(c1)oc(=O)n2C ?
tim23-1 inh: 20; NALP3 yeast inh: -11; SKKanGAS inh: 1; tim10-1 inh: 11; TIM10 inh: -6; PfHsp90 yeast 2: 49

How did Cc1ccc(CN2C(=O)c3ccccc3NC2c2cc(Br)ccc2O)cc1 (centres undefined) do in these assays?
tim23-1 inh: 22; NALP3 yeast inh: 10; SKKanGAS inh: 104*; tim10-1 inh: 22; TIM10 inh: 9; PfHsp90 yeast 2: -6

How did CCN(CC)c1ccc(/C=c2\sc3nnc(-c4ccccc4Cl)n3c2=O)cc1 do in these assays?
tim23-1 inh: 14; NALP3 yeast inh: 5; SKKanGAS inh: 6; tim10-1 inh: 15; TIM10 inh: 5; PfHsp90 yeast 2: 1

Results for COC(=O)c1ccc(N2CCC(c3cc(-c4ccc(OC)cc4)n[nH]3)CC2)c([N+](=O)[O-])c1 ?
tim23-1 inh: 7; NALP3 yeast inh: 20; SKKanGAS inh: 90*; tim10-1 inh: 34; TIM10 inh: 24; PfHsp90 yeast 2: -89

How did O=c1cc(-c2ccc(O)c(-c3c(O)cc(O)c4c(=O)cc(-c5ccc(O)cc5)oc34)c2)oc2cc(O)cc(O)c12 do in these assays?
tim23-1 inh: 3; NALP3 yeast inh: 8; SKKanGAS inh: 62*; tim10-1 inh: 2; TIM10 inh: 1; PfHsp90 yeast 2: -6

How did CC(C)CNS(=O)(=O)c1ccc(CCC(=O)NCCC2=CCCCC2)cc1 do in these assays?
tim23-1 inh: 3; NALP3 yeast inh: 19; SKKanGAS inh: -8; tim10-1 inh: -5; TIM10 inh: -7; PfHsp90 yeast 2: 18

What do the screens show for `CSCC(O)Cn1ncc2ccccc2c1=O` (centres undefined)?
tim23-1 inh: 13; NALP3 yeast inh: 5; SKKanGAS inh: 1; tim10-1 inh: 14; TIM10 inh: -8; PfHsp90 yeast 2: 16

Results for COc1ccc(CN2C(=O)c3ccccc3C(/C=N\OCc3ccc(F)cc3)C2=O)cc1 (centres undefined) ?
tim23-1 inh: 17; NALP3 yeast inh: 13; SKKanGAS inh: 24; tim10-1 inh: 14; TIM10 inh: 7; PfHsp90 yeast 2: -50

How did Cc1cccc(NC(=S)N2CCN(C(=O)c3ccco3)CC2)c1 do in these assays?
tim23-1 inh: -1; NALP3 yeast inh: 19; SKKanGAS inh: -3; tim10-1 inh: 7; TIM10 inh: 10; PfHsp90 yeast 2: -10

How did Cc1ccccc1OC(C)C(=O)Nc1ccc2c(c1)OCCO2 (centres undefined) do in these assays?
tim23-1 inh: 16; NALP3 yeast inh: 22; SKKanGAS inh: 1; tim10-1 inh: -8; TIM10 inh: -1; PfHsp90 yeast 2: 5

Results for Fc1cccc2sc(Nc3nc4cc5c(cc4s3)OCO5)nc12 ?
tim23-1 inh: 28; NALP3 yeast inh: 19; SKKanGAS inh: 53*; tim10-1 inh: 23; TIM10 inh: 21; PfHsp90 yeast 2: -14

Results for Cc1c(Cl)ccc(S(=O)(=O)NCCCn2ccnc2)c1Cl ?
tim23-1 inh: -65; NALP3 yeast inh: 12; SKKanGAS inh: -3; tim10-1 inh: -15; TIM10 inh: -40; PfHsp90 yeast 2: -10

What do the screens show for `Oc1ccccc1N=Nc1ccccc1O`?
SKKanGAS inh: 59*; PfHsp90 yeast 2: 0

How did Cc1cc(C)c(OCC(=O)Nc2nc(-c3ccccn3)cs2)c(C)c1 do in these assays?
tim23-1 inh: 10; NALP3 yeast inh: 2; SKKanGAS inh: 97*; tim10-1 inh: -30; TIM10 inh: 10; PfHsp90 yeast 2: -13
